Assay results from the supplement of paper PMC10681739.

target: T1, ETS1 (UniProt P14921); test: ETS1 binding intensity (PBM fluorescence), ETS1 alone (arbitrary fluorescence units); higher = stronger binding; settings: ETS1 concentration 1 nM; RUNX1 concentration 0 nM
T1 sequence: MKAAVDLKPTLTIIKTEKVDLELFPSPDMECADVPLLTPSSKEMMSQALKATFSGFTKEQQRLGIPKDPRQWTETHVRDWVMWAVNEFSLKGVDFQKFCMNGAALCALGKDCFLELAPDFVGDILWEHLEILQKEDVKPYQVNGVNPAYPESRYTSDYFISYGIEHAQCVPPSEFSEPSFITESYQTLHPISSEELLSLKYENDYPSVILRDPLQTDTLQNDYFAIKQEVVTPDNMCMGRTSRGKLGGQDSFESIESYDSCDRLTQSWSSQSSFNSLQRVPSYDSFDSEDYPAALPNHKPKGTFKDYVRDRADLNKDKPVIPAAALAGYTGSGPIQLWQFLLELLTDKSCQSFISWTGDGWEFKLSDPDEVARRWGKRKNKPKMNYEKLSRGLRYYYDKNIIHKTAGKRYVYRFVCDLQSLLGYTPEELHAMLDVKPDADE
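For RUNX1 binding intensity (PBM fluorescence) in presence of ETS1, normalised to RUNX1-only experiment in this document: Full-length recombinant human ETS1 or RUNX1 bound to double-stranded 36-bp genomic probes on microarrays, detected by protein-specific primary antibody and Alexa488 secondary, spot fluorescence as median of four replicate spots.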
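For RUNX1 binding intensity (PBM fluorescence), RUNX1 alone in this document: Full-length recombinant human RUNX1 bound to double-stranded 36-bp genomic probes on a high-density microarray, scored as Alexa488 fluorescence per spot via anti-RUNX1 antibody, median of four replicate spots.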

Row | Sequence | ETS1 binding intensity
1 | AACAGTTGCATAGGAAGTGGTCAGCTCTCCTCCACC | 1260
2 | GCGCCCCGCTTCCGGGGCCGCCCTAAACCGCGGCCG | 944
3 | GACACCCCACACCGGAAACCTCAGACAGTCCTCAGC | 4120
4 | AGAAGCTGCACCCGGAAATGAAACCACCAGGACCTC | 4630
5 | CCCTGAGCACTTCCCCGTAAGGCTGCGGTGCACGGG | 337
6 | TGGATGGCAAGCAACGGAAACCGCAAACAGGGCTGT | 1700
7 | TACAGCCAGGAAATGGGGAGGGTGCTGCGGGCGGCA | 858
8 | TCGCACCGGAACCCCTTGGCGGATTATGTGGGTTCC | 659
9 | GCAGGACTTCCTGTGTTGTGCTAACCTCAAATTACA | 975
10 | TGGGGAACGCTGCGGATGCTGCGGTAAACCATGCGA | 643
11 | TTCACTTCCACCACTTCCTGTGGGTTTTGTTCATCC | 3090
12 | GCCGGAAGCCACGCAGGGCCACGTCTGCGGTTCTGA | 976
13 | GAAGGAAGTGGAGACAGTAAGGGGAAACCACAAACC | 1060
14 | GGGTTGGGTGCCGGATGCGGTGAGTGAGGTTCTCAT | 2930
15 | CCGCGCCGCTTCCTCCAGACACCGCAAGGGGGTGCT | 325
16 | TCCCACTGCGACGGAAGCACAGCGGTTAAGATTGCA | 821
17 | GAAAAATGAAGTTTCCGCAGTAACCACAACACAGCC | 556
18 | GATATGGCAGGAAGTAGGGCCTGGAAACCGCACGGC | 3390
19 | GACACAAGAACAGCAGGATGTGGTCAGAGGCGTCGT | 2610

target: RUNX1 (UniProt Q01196); test: RUNX1 binding intensity (PBM fluorescence), RUNX1 alone (arbitrary fluorescence units); higher = stronger binding; settings: RUNX1 concentration 2 nM; ETS1 concentration 0 nM
Sequence (Q01196 whole entry): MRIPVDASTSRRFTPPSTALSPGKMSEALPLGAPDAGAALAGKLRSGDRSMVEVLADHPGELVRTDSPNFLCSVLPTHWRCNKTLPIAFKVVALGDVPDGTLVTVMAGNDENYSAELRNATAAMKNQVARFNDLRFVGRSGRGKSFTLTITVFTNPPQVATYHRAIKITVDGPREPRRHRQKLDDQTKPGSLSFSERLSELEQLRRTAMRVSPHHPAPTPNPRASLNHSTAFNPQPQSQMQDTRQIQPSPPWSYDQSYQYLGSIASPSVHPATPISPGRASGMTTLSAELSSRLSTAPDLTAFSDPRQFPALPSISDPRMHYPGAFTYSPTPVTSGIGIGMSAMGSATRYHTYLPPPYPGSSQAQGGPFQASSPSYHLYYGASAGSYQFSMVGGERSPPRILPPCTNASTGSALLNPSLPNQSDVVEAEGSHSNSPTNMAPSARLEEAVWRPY
Protocol: (§1)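 Cooperative gcPBM on 36-bp genomic probes with neighbouring ETS1 and RUNX1 sites. Recombinant human RUNX1 (2 nM) was incubated alone or with ETS1 (25 nM) and detected with anti-RUNX1 antibody plus Alexa488 secondary. Values are medians over 4 replicate spots; the RUNX1+ETS1 data were normalised to the RUNX1-only data. The probes sit in constant array flanks that are not printed.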

Row | Sequence | RUNX1 binding intensity
20 | GCTAGACAGGAAACAGTGAGCTTCTGTGGGCAGGAG | 758
21 | CTGAAACAGGAAGCTGAGGGTGCGGTTGGGGGAGGA | 811
22 | CGGTCAGGTCGCAGGAAACCACAGCGGCAGCGCGGC | 1370
23 | ACCAGCAACGGAAATCAGATCTCTTGTGGTTATTAT | 994
24 | AGTCCTGCCCACTTCCTGCCGCAAGAGAAATCCACT | 1250
25 | CGTCTAATTGCAGGAAGTGGTTTGAAATGTTAATCT | 1980
26 | AACCAAACAGCCACAGGAAGTGGTTTCTGTGATTCA | 840
27 | CCCACTGCGCCAGGATGTGGTCAGGTCGGTGACGTT | 886
28 | TGGGGGATGGCAGCAGGATGTGGTTATCTCAGAAAG | 814
29 | AGATTTTGTCTTCCTGTTGTGGCAACATCTGTAGAA | 1210
30 | TTTATCATGAATGCAGGATGTGGGCAGACTCACAGC | 691
31 | AGCTTGCCGGAAGCTGGTTGTTCGCTGCGGCGACCA | 705
32 | GCGCAAAGCCGGAAGGAGGGGTTTGCGGCTGGGGAG | 769
33 | GAGTGGGCGGAAATCCGTGCCTGGCAGACCACAAAG | 765
34 | AGTTACAGTAAAGGATGTGGTGAAACAGATGTTTAT | 781
35 | CTCCACCGGATGCAGCAATGAAGGCCGCAGGAATGG | 712
36 | GGTTCGCGGCTTCCGGGACATTTGTACCGCAGGGGG | 759
37 | TCCAGCTCCACAGGATGTGGTGAGTGAAGCAGCAAG | 694
38 | AACCATTACAGGATGTGAGATTCAAACCACTAACAG | 849
39 | TACACTCCCACATCCGCTGCGGCGCAACTCACAACA | 1020

Row | Sequence | RUNX1 binding intensity
40 | CTCATTGACAGGAAGTCTAACCACAGGCTTAGGCCC | 1400
41 | AACAGTTGCATAGGAAGTGGTCAGCTCTCCTCCACC | 828
42 | GCGCCCCGCTTCCGGGGCCGCCCTAAACCGCGGCCG | 1520
43 | GACACCCCACACCGGAAACCTCAGACAGTCCTCAGC | 1170
44 | AGAAGCTGCACCCGGAAATGAAACCACCAGGACCTC | 887
45 | CCCTGAGCACTTCCCCGTAAGGCTGCGGTGCACGGG | 871
46 | TGGATGGCAAGCAACGGAAACCGCAAACAGGGCTGT | 15600
47 | TACAGCCAGGAAATGGGGAGGGTGCTGCGGGCGGCA | 742
48 | TCGCACCGGAACCCCTTGGCGGATTATGTGGGTTCC | 782
49 | GCAGGACTTCCTGTGTTGTGCTAACCTCAAATTACA | 859
50 | TGGGGAACGCTGCGGATGCTGCGGTAAACCATGCGA | 1040
51 | TTCACTTCCACCACTTCCTGTGGGTTTTGTTCATCC | 1530
52 | GCCGGAAGCCACGCAGGGCCACGTCTGCGGTTCTGA | 826
53 | GAAGGAAGTGGAGACAGTAAGGGGAAACCACAAACC | 922
54 | GGGTTGGGTGCCGGATGCGGTGAGTGAGGTTCTCAT | 917
55 | CCGCGCCGCTTCCTCCAGACACCGCAAGGGGGTGCT | 893
56 | TCCCACTGCGACGGAAGCACAGCGGTTAAGATTGCA | 792
57 | GAAAAATGAAGTTTCCGCAGTAACCACAACACAGCC | 1350
58 | GATATGGCAGGAAGTAGGGCCTGGAAACCGCACGGC | 954
59 | GACACAAGAACAGCAGGATGTGGTCAGAGGCGTCGT | 722

target: RUNX1 (UniProt Q01196); test: RUNX1 binding intensity (PBM fluorescence) in presence of ETS1, normalised to RUNX1-only experiment (arbitrary fluorescence units); higher = stronger binding; settings: RUNX1 concentration 2 nM; ETS1 concentration 25 nM
Protocol: as §1

Row | Sequence | RUNX1 binding intensity
60 | GCTAGACAGGAAACAGTGAGCTTCTGTGGGCAGGAG | 1060
61 | CTGAAACAGGAAGCTGAGGGTGCGGTTGGGGGAGGA | 1520
62 | CGGTCAGGTCGCAGGAAACCACAGCGGCAGCGCGGC | 1840
63 | ACCAGCAACGGAAATCAGATCTCTTGTGGTTATTAT | 1680
64 | AGTCCTGCCCACTTCCTGCCGCAAGAGAAATCCACT | 9180
65 | CGTCTAATTGCAGGAAGTGGTTTGAAATGTTAATCT | 3650
66 | AACCAAACAGCCACAGGAAGTGGTTTCTGTGATTCA | 1960
67 | CCCACTGCGCCAGGATGTGGTCAGGTCGGTGACGTT | 3410
68 | TGGGGGATGGCAGCAGGATGTGGTTATCTCAGAAAG | 1940
69 | AGATTTTGTCTTCCTGTTGTGGCAACATCTGTAGAA | 1520
70 | TTTATCATGAATGCAGGATGTGGGCAGACTCACAGC | 1280
71 | AGCTTGCCGGAAGCTGGTTGTTCGCTGCGGCGACCA | 1220
72 | GCGCAAAGCCGGAAGGAGGGGTTTGCGGCTGGGGAG | 1360
73 | GAGTGGGCGGAAATCCGTGCCTGGCAGACCACAAAG | 1500
74 | AGTTACAGTAAAGGATGTGGTGAAACAGATGTTTAT | 923
75 | CTCCACCGGATGCAGCAATGAAGGCCGCAGGAATGG | 1130
76 | GGTTCGCGGCTTCCGGGACATTTGTACCGCAGGGGG | 1510
77 | TCCAGCTCCACAGGATGTGGTGAGTGAAGCAGCAAG | 2380
78 | AACCATTACAGGATGTGAGATTCAAACCACTAACAG | 1180
79 | TACACTCCCACATCCGCTGCGGCGCAACTCACAACA | 6980

Row | Sequence | RUNX1 binding intensity
80 | CTCATTGACAGGAAGTCTAACCACAGGCTTAGGCCC | 6750
81 | AACAGTTGCATAGGAAGTGGTCAGCTCTCCTCCACC | 999
82 | GCGCCCCGCTTCCGGGGCCGCCCTAAACCGCGGCCG | 3790
83 | GACACCCCACACCGGAAACCTCAGACAGTCCTCAGC | 2900
84 | AGAAGCTGCACCCGGAAATGAAACCACCAGGACCTC | 1380
85 | CCCTGAGCACTTCCCCGTAAGGCTGCGGTGCACGGG | 844
86 | TGGATGGCAAGCAACGGAAACCGCAAACAGGGCTGT | 26600
87 | TACAGCCAGGAAATGGGGAGGGTGCTGCGGGCGGCA | 917
88 | TCGCACCGGAACCCCTTGGCGGATTATGTGGGTTCC | 862
89 | GCAGGACTTCCTGTGTTGTGCTAACCTCAAATTACA | 2030
90 | TGGGGAACGCTGCGGATGCTGCGGTAAACCATGCGA | 1700
91 | TTCACTTCCACCACTTCCTGTGGGTTTTGTTCATCC | 5560
92 | GCCGGAAGCCACGCAGGGCCACGTCTGCGGTTCTGA | 1220
93 | GAAGGAAGTGGAGACAGTAAGGGGAAACCACAAACC | 1190
94 | GGGTTGGGTGCCGGATGCGGTGAGTGAGGTTCTCAT | 4260
95 | CCGCGCCGCTTCCTCCAGACACCGCAAGGGGGTGCT | 1660
96 | TCCCACTGCGACGGAAGCACAGCGGTTAAGATTGCA | 910
97 | GAAAAATGAAGTTTCCGCAGTAACCACAACACAGCC | 2620
98 | GATATGGCAGGAAGTAGGGCCTGGAAACCGCACGGC | 2000
99 | GACACAAGAACAGCAGGATGTGGTCAGAGGCGTCGT | 3510
